# The list is not random: actives were taken first. Their share in the collection is about 2.7%.
# CF NFkB inh: inhibitors of cystic fibrosis induced NF-kB. KKLEB NF-kB-GFP reporter, PAF-induced, GFP fluorescence overnight. inhibition, % at 5 µM. hit rate 0.86% among 360,000. AID 588850;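 active = at least 50% inhibition at 5 µM, scaled per plate between neutral and stimulator controls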;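 note: PAF is a Pseudomonas aeruginosa culture filtrate used as stimulus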
# KKLEB tox: CF airway cell cytotoxicity counter-screen. KKLEB CF airway cells viability, ATPlite luminescence, overnight; active compounds read low; cells stimulated with P. aeruginosa culture filtrate. activity change (cytotoxicity), % at 5 µM. hit rate 0.36% among 360,000. AID 602141;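 active = corrected activity change at or below -50% at 5 µM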
# MITF TRPM1 inh: reduces MITF-dependent TRPM1 promoter luciferase signal; SK-MEL-5 TRPM1 promoter luciferase, 24 h; inhibition, % at 12.5 µM; hit rate 0.83% among 330,000;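 active = mean inhibition across replicates of 60% or more, whatever share of single replicates reaches that level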
# HIF-2a inh: inhibitors of HIF-2a; AID 624352; hit rate 0.72% among 360,000; 786-0 RCC cells HIF-2a reporter, luciferase luminescence, overnight; inhibition, % at 18.8 µM;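 active = inhibition of the luminescence signal of 40% or more relative to plate controls, in a single-dose primary screen at 18.75 µM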
# Shn3 3UTR inh: reduces Shn3 3'UTR luciferase signal in osteoblasts; Clone20 osteoblast Shn3 3'UTR firefly luciferase, 24 h; inhibition, % at 12.5 µM; hit rate 0.52% among 360,000; AID 588674;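 active = mean inhibition of at least 75% with every replicate also reaching 75%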
# Peg3 prom inh-1: Peg3 promoter activity inhibition | inhibition, % at 20 µM | hit rate 1.7% among 360,000 | HeLa PEG-Prom luciferase reporter, luminescence, overnight;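 active = inhibition of at least 50% at 20 µM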
# Peg3 prom inh-2: Peg3 promoter inhibition confirmation; shares compounds with Peg3 prom inh-1; HeLa PEG-Prom luciferase reporter, luminescence, overnight; inhibition, % at 20 µM; hit rate 84% among 1,300; AID 602417;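 active = at 20 µM dose, 40% or more inhibition averaged across four replicates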
# CF NFkB conf: CF NF-kB inhibition confirmation, single concentration; KKLEB CF airway cells, PAF-induced NF-kB-GFP fluorescence, overnight; shares compounds with CF NFkB inh; hit rate 64% among 1,300; inhibition, % at 5 µM; in the data active = inhibition above about 40%;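 note: stimulus PAF is a Pseudomonas aeruginosa filtrate and not platelet activating factor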
# Mdm2-MdmX confirm: Mdm2/MdmX (human) interaction inhibition, confirmed | hit rate 99% among 740 | SaOS-2 split-luciferase Mdm2/MdmX complementation, luminescence | shares compounds with HIF-2a inh | inhibition, % at 8 µM | AID 504601;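 active = mean inhibition of the luminescence signal across two replicates at or above 26 percent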
# Target sequence (O15151 whole entry, looked up): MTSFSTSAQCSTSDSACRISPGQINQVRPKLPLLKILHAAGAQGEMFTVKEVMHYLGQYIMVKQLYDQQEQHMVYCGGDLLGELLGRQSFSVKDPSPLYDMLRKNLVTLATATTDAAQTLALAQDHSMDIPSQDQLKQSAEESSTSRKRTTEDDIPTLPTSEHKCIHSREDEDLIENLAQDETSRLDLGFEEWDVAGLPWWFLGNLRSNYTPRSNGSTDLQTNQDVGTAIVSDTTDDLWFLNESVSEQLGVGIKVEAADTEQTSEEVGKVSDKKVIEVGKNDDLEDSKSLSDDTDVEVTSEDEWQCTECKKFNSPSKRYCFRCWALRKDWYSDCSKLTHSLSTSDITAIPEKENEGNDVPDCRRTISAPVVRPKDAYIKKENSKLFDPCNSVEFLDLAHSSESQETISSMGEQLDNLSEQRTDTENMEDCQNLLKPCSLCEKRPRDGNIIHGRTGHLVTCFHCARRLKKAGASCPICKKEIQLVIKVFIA
# Target sequence (Q00987 whole entry, looked up): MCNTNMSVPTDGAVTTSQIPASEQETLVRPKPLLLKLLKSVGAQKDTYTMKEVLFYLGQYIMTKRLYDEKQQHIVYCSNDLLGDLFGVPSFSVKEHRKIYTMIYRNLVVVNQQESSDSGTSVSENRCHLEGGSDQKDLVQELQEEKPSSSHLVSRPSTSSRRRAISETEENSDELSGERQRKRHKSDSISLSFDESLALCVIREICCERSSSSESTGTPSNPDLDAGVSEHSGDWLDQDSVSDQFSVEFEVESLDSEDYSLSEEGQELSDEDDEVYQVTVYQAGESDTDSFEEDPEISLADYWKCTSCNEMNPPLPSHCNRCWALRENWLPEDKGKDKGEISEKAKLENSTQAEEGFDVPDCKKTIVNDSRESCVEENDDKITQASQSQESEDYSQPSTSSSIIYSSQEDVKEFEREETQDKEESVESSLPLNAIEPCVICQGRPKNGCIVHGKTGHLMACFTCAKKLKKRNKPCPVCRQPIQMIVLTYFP
# HIF-2a inh conf: HIF-2a inhibition, single concentration confirmation; hit rate 56% among 1,800; AID 651580; inhibition, % at 18.8 µM; shares compounds with HIF-2a inh; 786-0 RCC cells, HIF-2a luciferase reporter luminescence, overnight;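 active = mean inhibition across four replicates of at least 40 percent at the single tested concentration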
# HIF-1a cs: HIF-1a inhibition counter-screen for HIF-2a hits; shares compounds with HIF-2a inh; MiaPaCa-2 HIF-1a luciferase reporter, desferoxamine, overnight; inhibition, % at 18.8 µM; hit rate 72% among 1,800;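 active = mean inhibition of the reporter signal across four replicates at the single tested dose of 50% or more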
# A number is an active result; i = inactive; nt = no result shown.
SMILES,CF NFkB inh,KKLEB tox,MITF TRPM1 inh,HIF-2a inh,Shn3 3UTR inh,Peg3 prom inh-1,Peg3 prom inh-2,CF NFkB conf,others
CC1CC(C)CC(C)C(O)C(C#N)=CC=CCC(C2CCCC2C(=O)O)OC(=O)CC(O)C(C)C1 (centres undefined),86,i,92,78,97,51,nt,nt,HIF-2a inh conf=76;HIF-1a cs=104
C=C1C(C)C2C(Cc3ccccc3)NC(=O)C23OC(=O)/C=C/C(O)CCCC(C)C/C=C/C3C1O (centres undefined),75.6,i,i,i,i,57.5,nt,97.5,
CCN(CC)S(=O)(=O)c1cccc(N=Nc2c(O)n(CC)c(=S)n(CC)c2=O)c1,i,i,i,i,i,i,nt,nt,
CCC1(c2ccc(C)cc2)C(=O)NC(=S)NC1=O,i,i,nt,i,i,i,nt,nt,
CC1=CC2/C=C(\C)CCC(O)C(O)/C=C/C(=O)C23C(=O)NC(CC(C)C)C3C1C (centres undefined),92.2,-64.3,97.2,92.5,98.6,107.8,98.0,nt,Mdm2-MdmX confirm=103.0;HIF-2a inh conf=99.2;HIF-1a cs=102.0
O=C(CCn1nc(-c2ccc(Cl)cc2)ccc1=O)N1CCC2(CC1)OCCO2,i,i,i,i,i,i,nt,nt,
CC(=O)OC(C)(C)/C=C/C(=O)C(C)(O)C1[C@H](O)C[C@@]2(C)C3CC=C4C(CC[C@@H](O)C4(C)C)[C@]3(CO)C(=O)C[C@]12C (some centres undefined),91.3,-92.1,84.9,72.3,i,83.8,86.6,nt,HIF-2a inh conf=73.3;HIF-1a cs=104.7
COP(=S)(OC)c1c(C)nn(CCC#N)c1NC(=O)c1ccc(Cl)cc1,i,i,i,i,i,i,nt,nt,
CCN(CC)C(=O)c1ccc(NC(=O)Nc2ccccc2F)cc1,i,i,i,i,i,56,45,nt,
COc1ccc(N2C(=O)CC(N3CCC(n4c(=O)[nH]c5ccccc54)CC3)C2=O)cc1 (centres undefined),i,i,i,i,i,i,nt,nt,
C[C@]12CC[C@H](O)CC1=CC(=O)C1C2CC[C@]2(C)C(=O)[C@H](O)CC12 (some centres undefined),i,i,i,i,i,i,nt,nt,
N#Cc1ccc(Cn2cc(C=O)c3ccccc32)cc1,i,i,i,i,i,73.6,60.6,nt,
CCC(c1nnnn1-c1ccc2c(c1)OCCO2)N1CCC(n2c(=O)[nH]c3ccccc32)CC1 (centres undefined),79,-76,nt,i,i,79,80,nt,
C=CC[C@@H](CC/C=C/C=C/CC/C=C\[C@@H]1CSC([C@@H]2C[C@@H]2C)=N1)OC,54,i,67,i,i,i,nt,48,
c1ccc(-c2cc(-c3ccccc3)[n+](-c3ccccc3)c(-c3ccccc3)c2)cc1,i,i,92,i,i,111,87,nt,Mdm2-MdmX confirm=102
COc1ccc(-n2nnnc2C(c2cccc3ccccc23)N2CCC3(CC2)C(=O)NCN3c2ccccc2)cc1 (centres undefined),i,i,nt,i,i,i,nt,nt,
O=c1c2ccccc2nc(/C=C/c2ccccc2)n1-c1ccc(O)cc1,i,i,i,i,i,i,nt,nt,
COc1ccccc1-n1c(-c2ccccc2Br)nc2ccccc2c1=O,i,i,i,i,i,i,nt,nt,
Oc1ccc2c3c1OC1c4[nH]c5ccccc5c4C[C@@]4(O)C(C2)N(CC2CC2)CC[C@]314 (some centres undefined),i,i,i,i,i,i,nt,nt,
C[C@@H]1O[C@@H](O[C@@H]2C=C3CCC4C(CC[C@]5(C)[C@@H](c6ccc(=O)oc6)CC[C@]45O)[C@@]3(C)CC2)[C@H](O)[C@H](O)[C@H]1O (some centres undefined),87.9,-62.2,82.2,90.4,i,94.7,96.9,nt,Mdm2-MdmX confirm=86.6;HIF-2a inh conf=43.3;HIF-1a cs=105.4
COc1ccccc1C1CC2CCC(C1OC(C)=O)N2Cc1ccccc1 (centres undefined),i,i,i,i,i,i,nt,nt,
COc1ccc(C(c2nnnn2-c2c(C)cccc2C)N2CCC(n3c(=O)[nH]c4ccccc43)CC2)cc1 (centres undefined),60,i,nt,i,i,59,48,i,
Cc1ccccc1C(=O)N1Cc2cnnn2-c2ccccc2C1C#N (centres undefined),i,i,i,i,i,i,nt,nt,
COc1c(C=C2C(=O)NC(=O)NC2=O)c(CCN(C)C(=O)c2ccccc2)cc2c1OCO2,i,i,i,i,i,i,nt,nt,
CP(=O)(O)CCCN,i,i,i,i,i,i,nt,nt,
SMILES,CF NFkB inh,KKLEB tox,MITF TRPM1 inh,HIF-2a inh,Shn3 3UTR inh,Peg3 prom inh-1,Peg3 prom inh-2,CF NFkB conf,others
O=[N+]([O-])c1ccc(N2CCOCC2)c2c1no[n+]2[O-],84,-92,nt,69,i,96,nt,nt,HIF-2a inh conf=58;HIF-1a cs=101
Cc1cccc(C)c1-n1nnnc1C(c1ccccc1OC(F)(F)F)N1CCC(n2c(=O)[nH]c3ccccc32)CC1 (centres undefined),73,i,nt,i,i,52,68,i,
COc1ccc(-n2nnnc2C(C2CC2)N2CCC3(CC2)C(=O)NCN3c2ccccc2)cc1 (centres undefined),i,i,nt,i,i,i,nt,nt,
COc1ccc(-n2nnnc2C(CCSC)N2CCC(n3c(=O)[nH]c4ccccc43)CC2)cc1 (centres undefined),80.7,i,nt,i,i,56.5,42.4,69.8,
CCCCn1c(=O)c(C(=O)NCc2ccc(Cl)cc2)c(O)c2ccccc21,i,i,i,i,i,i,nt,nt,
CC[C@@H](O)C[C@H]1CCC[C@@]2(C[C@@H]3OC(=O)/C=C/[C@@](C)(O)[C@@H](O)[C@H](C)[C@@H](O)[C@H](OC4CCC(N(C)C)C(C)O4)[C@@H](O)[C@](C)(O)CCCCC/C=C/[C@@H]4CC(C)(C)O[C@@]4(O)C[C@H](O2)[C@H]3C)O1 (some centres undefined),i,i,75.8,i,90.2,89.2,92.5,nt,
COc1ccc(C(c2nnnn2-c2ccc3c(c2)OCCO3)N2CCC(n3c(=O)[nH]c4ccccc43)CC2)cc1 (centres undefined),61.0,i,nt,i,i,62.5,nt,i,

# Assay outcomes as filed in PubChem.
